# hcDAF-12 act: activators of H. contortus DAF-12 nuclear receptor; HEK293 hcDAF-12 lit1-tk-luc reporter, luminescence; 0% DMSO, 100% Δ7-dafachronic acid; activation, % at 6.8 µM; actives 1.4% (n = 370,000);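 active means activation above the mean of all tested compounds plus 3 SD, cut at about 5.5% in these data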;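 further: 100% = response to 3 µM Δ7-dafachronic acid high control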
# DAX1 inh-1: NR0B1 (DAX1) inhibition. HEK293 Gal4-DAX1 luciferase reporter, luminescence. inhibition, % at 6.75 µM. actives 0.99% (n = 340,000);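 active means inhibition above the mean over all tested compounds plus 3 SD, cut at about 4.2% in these data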;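 further: 0% = DAX1-transfected cells with DMSO and 100% = empty-vector control cells with DMSO; inhibition shows as a rise in luminescence from relieved DAX1 repression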
# Target sequence (P51843 207-470 limits assumed): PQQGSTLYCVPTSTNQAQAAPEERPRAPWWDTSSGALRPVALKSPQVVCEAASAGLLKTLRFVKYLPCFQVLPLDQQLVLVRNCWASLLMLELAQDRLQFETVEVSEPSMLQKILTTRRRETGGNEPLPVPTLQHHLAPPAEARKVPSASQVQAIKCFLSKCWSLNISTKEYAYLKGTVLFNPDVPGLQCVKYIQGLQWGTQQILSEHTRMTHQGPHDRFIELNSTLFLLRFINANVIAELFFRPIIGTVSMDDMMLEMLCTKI
# hgDAF12 agonist: agonists of H. glycines DAF-12 nuclear receptor; HEK293 GAL4-hgDAF12 UAS-luciferase reporter, agonist luminescence; normalized to butyrate control; activation, % at 6.8 µM; actives 1.8% (n = 370,000);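 active means activation above a cutoff set at the mean of all screened compounds plus 3 SD, cut at about 10% in these data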;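 further: 0% = DMSO wells and 100% = sodium butyrate wells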
# ssDAF12 agonist: S. stercoralis DAF-12 activation, primary screen | HEK293 ssDAF-12/GRIP1 lit1-tk-luc reporter, luminescence; % of 3 µM dafachronic acid response | activation, % at 6.8 µM | actives 1% (n = 370,000) | AID 652126;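 active means activation above the mean over all tested compounds plus 3 SD, cut at about 0.9% in these data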;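 further: 0% = DMSO-only wells and 100% = 3 µM delta7-dafachronic acid wells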
# DAX1 inh-2: inhibitors of DAX1 repression of SF-1 activated StAR promoter | HEK293T StAR-luciferase reporter, SF-1/DAX-1 repression relief | inhibition, % at 6.8 µM | actives 1.1% (n = 370,000);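 active means inhibition above the mean over all tested compounds plus 3 SD, cut at about 3.6% in these data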;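 further: 0% = DAX-1 cells with DMSO and 100% = cells lacking DAX-1 with DMSO; higher inhibition means more luminescence from relief of DAX-1 repression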
# Numbers without * were called inactive; nt = no result shown. This is a sample that favours compounds with a hit; in the whole collection about 4.1% have one here.
SMILES,hcDAF-12 act,DAX1 inh-1,hgDAF12 agonist,ssDAF12 agonist,DAX1 inh-2
Cn1ncc(Cl)c1C(=O)Nc1ccc2c(c1)OCO2,6.3*,1.3,3.6,0.0,0.8
O=C(NC(=S)Nc1ccc(N2CCCCC2)cc1)c1ccco1,4.9,2.8,12.8*,-0.2,3.3
CCc1ccc(Cn2nnc(C(=O)Nc3cccc(C)c3)c2N)cc1,-1.3,4.3*,3.1,-1.3,-0.3
O=[N+]([O-])c1cccc(/C=C/c2ccc3cccc(O)c3n2)c1,-1.5,1.2,3.4,-1.3,0.1
Cc1ccc(CC(=O)Nc2ccc(C(=O)N3CCOCC3)cc2)cc1,-2.9,0.8,4.0,-0.8,-0.4
Cc1cc(=O)n(CC(=O)O)c2ccccc12,3.7,0.8,1.0,-0.8,-0.1
Cc1nn(-c2ccccc2)c2sc(C(=O)NC3CCCCCC3)cc12,-3.2,nt,2.3,-1.1,0.1
COC(=O)C(/C=N/O)NC(=O)c1ccccc1 (stereo unspecified),5.9*,0.3,0.3,-0.9,0.6
C[C@@H]1CN([C@@H](C)CO)C(=O)CCCn2cc(nn2)CO[C@H]1CN(C)C(=O)Nc1cccc(F)c1,-0.7,nt,-3.6,-1.3,1.1
O=C(C1CCCN1S(=O)(=O)c1ccc(Br)s1)N1CCN(c2ccccc2)CC1 (stereo unspecified),-0.2,nt,-4.8,-0.9,-0.6
Cc1cc(C)cc(NC(=O)C(Sc2ncnc3ccccc23)c2ccccc2)c1 (stereo unspecified),6.4*,0.4,2.1,-0.4,-0.2
O=C(/C=C/c1ccccc1[N+](=O)[O-])NCc1ccc(Cl)cc1,3.0,-0.4,0.3,-1.9,-0.7
CC1CCCC(NCC(=O)Nc2ccc(C(N)=O)cc2)C1C (stereo unspecified),-1.3,0.5,5.9,1.7*,0.7
CS(=O)(=O)Nc1ccc2c(c1)ncn2CCc1ccccc1,0.5,0.6,-0.7,-0.9,-0.2
CCOC(=O)N1CCC(Nc2c(-c3ccc(C)cc3)c(=O)c2=O)CC1,-0.5,-1.4,-2.3,3.5*,-0.1
COc1cc(OC)cc(C(=O)NCC2CCN(C(=O)C(=O)c3cccs3)CC2)c1,-0.9,nt,0.9,-0.3,0.4
C=CCn1c(C)cc(C(=O)CSc2nnc(C3CC3)n2C2CC2)c1C,-0.2,0.3,3.2,-0.2,4.2*
COc1cc2c(cc1CNC[C@H]1O[C@@H](n3cc(C)c(=O)[nH]c3=O)C[C@@H]1O)OCO2,1.2,5.0*,1.4,-0.7,0.4
CCN(CC)C(=O)CC[C@@H]1CC[C@]2(CCCN(Cc3ccc(Br)cc3)C2)O1,-3.3,nt,-2.5,-0.6,0.1
CCOC(=O)[C@]12CCC=C1N(Cc1ccco1)C(=O)[C@H](CC(=O)NCc1cccs1)C2,-0.3,nt,2.6,-0.8,-0.8
Cc1ccc2nc(SC(C)C(=O)N3CCCCC3)[nH]c2c1 (stereo unspecified),1.2,1.2,4.2,1.8*,0.5
CCOC(=O)Cn1c(=O)cc(C)c2ccccc21,-0.2,4.5*,1.5,-1.1,0.7
CC(=O)c1ccc(Nc2cnn(C34CC5CC(CC(CC(=O)O)(C5)C3)C4)c(=O)c2Cl)cc1,1.3,5.4*,2.1,-1.3,-0.3
COc1ccc(C2=Nc3ccccc3C2(O)CCN2C(=O)c3ccccc3C2=O)cc1 (stereo unspecified),0.4,0.8,10.5*,-0.8,0.5
O=c1cc(CCl)[nH]c2nc3ccccc3n12,-1.2,-0.8,-1.6,0.2,0.1
SMILES,hcDAF-12 act,DAX1 inh-1,hgDAF12 agonist,ssDAF12 agonist,DAX1 inh-2
CCN1CCN(c2nc(-c3ccccc3)nc3ccccc23)CC1,0.0,-0.4,2.4,-1.7,-0.4
CC(=O)CC[C@@H]1CC[C@]2(CCCN(C(=O)C(C)(C)C)C2)O1,-0.8,nt,-2.4,-0.4,0.9
COc1ccc(-c2cc3cc(OC)c(OC)cc3c(C)n2)cc1,-0.1,0.2,11.3*,-1.1,0.6
COc1cc(Cl)c(C)cc1NC(C)C(=O)Nc1cc(C(F)(F)F)ccc1N1CCOCC1 (stereo unspecified),0.2,-0.4,-0.7,-0.2,-0.5
CCCN(C)C[C@H]1Oc2cc(C#Cc3ccc(F)cc3)ccc2S(=O)(=O)N([C@H](C)CO)C[C@@H]1C,0.7,-0.1,1.5,-1.0,-0.4
COc1ccc(N2C(=O)c3[nH]nc(-c4ccccc4)c3C2c2ccc(Br)cc2)cc1 (stereo unspecified),0.0,nt,-2.0,-0.6,0.5
COc1cc(OC)c(OC)cc1/C=C1\Oc2cc(OCC(=O)N3Cc4ccccc4C[C@H]3C(=O)O)ccc2C1=O,nt,4.5*,nt,nt,nt
COC(=O)C1=CN(c2ccc(C(C)(C)C)cc2)C(N)=C(C#N)C1c1ccccc1F (stereo unspecified),-1.3,nt,4.4,-0.8,0.1
COc1ccc(C2C(C(=O)NCCN(C)C)c3ccccc3C(=O)N2C)cc1OC (stereo unspecified),-1.1,4.6*,1.1,-1.2,-1.5
Cn1c(N)c(-c2nc3cccnc3n2C)sc1=S,0.2,4.2*,-1.1,-1.0,-0.2
COc1ccc(-c2csc(NC(=O)COC(=O)c3ccco3)n2)cc1,3.1,-1.0,11.3*,-0.6,2.2
CCOc1cc(OCC)cc(C(=O)N2CCC[C@@H]2C(=O)N2CCC[C@@H]2C(=O)NCc2ccccc2Cl)c1,2.0,nt,3.5,1.0*,-0.7
C=CCn1c(Br)nc2c1c(=O)[nH]c(=O)n2C,-0.6,2.4,2.0,-1.2,-0.3
COc1ccc(-c2noc(-c3cccc(Cl)c3)n2)cc1OC,-2.2,0.1,3.2,-1.7,0.1
Cc1ccc(NC2c3ccccc3C(=O)N2c2cccnc2)cc1 (stereo unspecified),-0.3,5.5*,-4.4,-1.7,0.0
C=CCn1c(NCc2ccccc2)nc2ccccc21,1.8,7.1*,1.3,-1.3,0.2
Cc1ccc(C(=O)Nc2ccc(N3CCCC3)cc2)cc1,0.9,0.2,12.4*,-0.2,2.5
C[C@@H]1CN([C@@H](C)CO)C(=O)CCCn2nncc2CO[C@@H]1CN(C)S(=O)(=O)c1ccc(F)cc1,-0.4,0.4,2.6,-0.9,-0.1
Cc1ccc2nsnc2c1NC(=O)c1cccnc1Cl,-1.9,1.6,-1.4,10.3*,1.1
COc1ccc(-c2csc(NC(=S)NC(=O)c3ccco3)n2)cc1,0.3,0.7,0.0,-0.7,0.1
O=C(Nc1ccccc1C(F)(F)F)c1cc(-c2cccc(O)c2)on1,-0.5,0.5,3.5,-0.8,1.1
O=C(N/N=C/c1ccc(F)cc1)c1cccc(NC(=O)c2ccccc2Cl)c1,-1.8,2.5,2.2,-0.7,-0.2
Cc1ccc(S(=O)(=O)N2C(N)=C(C(=O)NCc3ccc(Br)cc3)C(c3ccc(Cl)cc3)C2C(=O)c2ccccc2)cc1 (stereo unspecified),1.2,nt,1.5,-1.9,nt
NNC(=O)CCn1nnc2ccccc21,-1.2,0.5,-0.5,-1.1,-0.1
Cc1c(C(=O)NC2CCCc3ccccc32)oc2ccc(S(=O)(=O)N3CCCC3)cc12 (stereo unspecified),-1.1,0.5,0.4,-0.9,0.0
CCOC(=O)CC[C@@]1(C(=O)OCC)C[C@@H](CC(=O)NCCCOC)C(=O)N2CCCC=C21,-0.4,nt,0.4,1.6*,0.5
O=C(c1ccc(Br)cn1)N1CCC(Oc2cccnc2)CC1,-1.6,nt,0.2,-1.5,0.8
Cc1cc(NC(=O)c2ccccc2[N+](=O)[O-])ccc1Br,-1.2,4.8*,6.2,-0.3,0.2

# Compound activity (PubChem)
